TDP1 block: TDP1 (human) enzyme inhibition; recombinant TDP1, AlphaScreen DNA substrate cleavage; 350,000 compounds, 0.28% hits; Potency, µM (top dose mostly 130 µM), inactives show at the highest dose activity change, negative = inhibition, most hits filed as inhibitors; AID 485290; Q9NUW8; further: potency means the concentration at half of the fitted maximal effect; on the % scale 0 is the no-effect control and ±100 the full control effect; nearly all actives have a fitted effect of over 40% in size
Target sequence (Q9NUW8 whole entry, looked up): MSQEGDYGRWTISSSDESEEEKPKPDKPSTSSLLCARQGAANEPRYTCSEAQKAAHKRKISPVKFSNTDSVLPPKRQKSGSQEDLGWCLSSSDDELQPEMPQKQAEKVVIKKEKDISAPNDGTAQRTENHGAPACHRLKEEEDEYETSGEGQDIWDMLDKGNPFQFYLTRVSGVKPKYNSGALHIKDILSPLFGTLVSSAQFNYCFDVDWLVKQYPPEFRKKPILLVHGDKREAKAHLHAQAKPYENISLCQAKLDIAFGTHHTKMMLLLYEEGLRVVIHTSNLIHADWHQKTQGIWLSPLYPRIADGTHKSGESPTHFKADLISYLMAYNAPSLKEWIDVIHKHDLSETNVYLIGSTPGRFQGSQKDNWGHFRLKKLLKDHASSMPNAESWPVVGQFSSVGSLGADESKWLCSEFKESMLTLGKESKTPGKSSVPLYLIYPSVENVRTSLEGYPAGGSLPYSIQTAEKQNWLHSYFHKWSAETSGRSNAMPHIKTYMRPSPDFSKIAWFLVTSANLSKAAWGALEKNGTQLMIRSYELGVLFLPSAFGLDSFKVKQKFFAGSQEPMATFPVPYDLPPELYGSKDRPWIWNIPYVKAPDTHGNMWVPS
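Tdp1 1 nM final; 15 min RT w/ cpd; substrate 15 nM, 5 min; beads 10 ug/ml, 10 min; AlphaScreen read. Neg ctrl: no enzyme.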
DT40 TDP1 CPT: DT40-hTDP1 cell growth loss with CPT | chicken DT40 Tdp1-/-;hTDP1 cells + 20 nM CPT, ATP luminescence, 48 h | Potency, µM (doses to about 46.2 µM), without a hit: at the highest dose activity change, negative = growth inhibition, hits mostly inhibitors | 420,000 compounds, 12% hits | AID 686979; further: potency means the concentration at half of the fitted maximal effect; on the % scale 0 is the no-effect control and ±100 the full control effect; nearly all actives have a fitted effect of over 55% in size
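Chicken DT40 Tdp1-/- cells complemented with human TDP1, 400 cells/well, exposed to compounds plus 20 nM camptothecin for at least 48 h at 37 C; viability read as ATP content by CellTiter-Glo luminescence.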
HepG2 viability: counter-screen for TGF-b inhibitors: cytotoxicity in HepG2 cells | HepG2 CAGA-GFP viability, ATP luminescence, 18 h | 410,000 compounds, 0.76% hits | Potency, µM (series often up to 46.1 µM), for inactives: top-dose activity change, negative = cytotoxicity, usual class: cytotoxic; further: potency means the concentration at half of the fitted maximal effect
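HepG2 CAGA-GFP cells (1000/well, DMEM with 1% FBS) received compound, then TGF-beta at 500 pg/mL final, and were incubated 18 hours at 37 degrees C. Viability was read by CellTiter-Glo luminescence. Media-only wells were set as complete cell-killing and DMSO as no toxicity.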
IL1B secr inh: inhibitors of inflammasome signaling (IL-1 beta secretion). THP-1 LPS/ATP IL-1B secretion, AlphaLISA, 16 h; stronger effect = lower value. 360,000 compounds, 4.7% hits. activity change, % at 57.5 µM. AID 743279; in the data active means activity change below about -50%; inconclusive means mostly about -30% to -49%; further: on the % scale 0 is the no-effect control and ±100 the full control effect
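THP-1 cells pretreated 1 hr with compounds (up to 57.5 uM final), then stimulated with LPS (250 ng/mL final) plus ATP (1.25 mM final); secreted IL-1B measured by AlphaLISA after 16 hr, decreased signal indicating inhibition.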
DT40 TDP1 no CPT: qHTS for Inhibitors of human tyrosyl-DNA phosphodiesterase 1 (TDP1): qHTS in cells in absence of CPT; Potency, µM (titrated, usually from 46.2 µM), without a hit: at the highest dose activity change, negative = growth inhibition, usual class: inhibitors; 420,000 compounds, 15% hits; DT40 Tdp1-/- hTDP1 cells, no CPT, ATP luminescence, 48 h; further: potency means the concentration at half of the fitted maximal effect; on the % scale 0 is the no-effect control and ±100 the full control effect; nearly all actives have a fitted effect of over 55% in size
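Luminescent ATP content (CellTiter-Glo) served as the growth readout. Knockout chicken DT40 cells expressing human TDP1 were exposed to compounds without camptothecin for a minimum 48 hr at 37 °C.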
TGFb SMAD3 inh: inhibitors of TGF-b signaling; 410,000 compounds, 1.2% hits; Potency, µM (titrated, usually from 46.1 µM), for inactives: at the highest dose activity, negative = inhibition, usual class: inhibitors; HepG2 CAGA-GFP TGF-b/SMAD3 reporter, GFP fluorescence, 18 h; TGF-beta stimulated, 500 pg/mL final; further: potency means the concentration at half of the fitted maximal effect; on the % scale 0 is the no-effect control and ±100 the full control effect; nearly all actives have a fitted effect of over 65% in size
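Per well, imaged GFP fluorescence of HEPG2 CAGA-GFP cells gives the signal; cells get compound, then TGF-beta (500 pg/mL final), 18 h at 37 degrees C; %Activity versus -TGF-beta and +DMSO controls.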
The depositor's hits bear a star; ? = inconclusive; . = no result shown; [ ] = dose if it differs, or a comment. Compounds with a hit are over-represented: about 18% of the library has one in this group of screens. Unless noted, the call rests on the fitted dose curve; in most records, active means well fitted curve in the direction sought with a large enough effect; inconclusive means small, poorly fitted or top-dose-only effect, or another doubt; inactive means no such curve, though single readings can be large; an effect the other way counts as inactive or inconclusive.

SMILES	TDP1 block	DT40 TDP1 CPT	HepG2 viability	IL1B secr inh	DT40 TDP1 no CPT	TGFb SMAD3 inh
CCOC(=O)c1c(C)[nH]c(C)c1S(=O)(=O)N1CCCC(C(=O)Nc2ccc(F)cc2F)C1 (stereo unspecified)	5.3%	?	-13.7%	.	-27.7%	?
CO[C@@H]1COC(=O)C/C=C\[C@@H](C)COC(=O)[C@H](Cc2ccccc2)NC(=O)C/C=C\[C@H]1C	-0.5%[21 µM]	.	.	.	.	.
C=CCN1C(=O)c2ccc(C(=O)N(C)CC(=O)Nc3ccccc3Br)cc2C1=O	3.4%	1.0%	-28.4%	15.0	-2.1%	-29.4%
CCN1CCc2c(sc(-n3cccc3)c2C(CCC(C)C)NC(=O)NCCC(=O)OC)C1 (stereo unspecified)	2.5%	?	-33.0%	.	25.9µM*	?
c1ccc2c(N3CCOCC3)nc(N3CCOCC3)nc2c1	-5.5%	?	-20.2%	-3.1	?	-1.8%
CCn1c2ccccc2c2cc(NC(=O)CSc3nnc(-c4ccccc4)o3)ccc21	8.8%	9.2µM*	-6.4%	?	20.6µM*	12.8%
O=S(=O)(c1ccccc1)N1CCC(Oc2ccc(-n3cnnn3)cc2)CC1	4.7%	?	-15.8%	-4.7	?	?
CCCc1nc2ccc(Cl)cn2c1Cc1ccc(C)cc1	.	23.1µM*	-26.7%	37.7	23.1µM*	-24.8%
COc1cc(Cl)ccc1OCc1cc(C(=O)N(C)CCc2cnn(C)c2)no1	3.8%	?	-5.8%	0.0	-1.2%	0.1%
COc1ccc(NC(=S)Nc2ccc(OCc3ccccc3)cc2)c(OC)c1	0.6%	20.6µM*	-26.2%	34.4	25.9µM*	?
CCN(CC)c1cc(C)nc2nc(-c3ccc(C)cc3)nn12	7.0%	?	-15.8%	.	?	-12.6%
CCCc1cc(C(=O)N2CCCC(N3CCN(c4ccccc4C)CC3)C2)n(C)n1 (stereo unspecified)	5.0%	16.4µM*	-46.6%	9.7	?	-12.6%
CC1(C)CC(=O)C(CC(=O)c2ccccc2)=C(NN=C(N)N)C1	.	0.6%	-73.5%	-0.1	-27.5%	?
O=C(CCN1C(=O)c2ccc(Br)cc2C1=O)NC1CCCCC1	0.5%	7.6%	-1.8%	1.7	4.9%	-1.3%
CC(=O)c1cccc(NC(=O)c2cc3nc(-c4ccc(Br)cc4)cc(C(F)(F)F)n3n2)c1	-3.4%	6.51µM*	-30.5%	.	6.51µM*	?
Cc1ccccc1CN1C(=O)c2ccccc2Sc2ccc(C(=O)NC3CCCC3)cc21	7.8%	16.4µM*	-1.1%	.	?	-2.2%
COc1cc(OC)cc(C(=O)Nc2nc3ccccc3[nH]2)c1	7.1%	20.6µM*	-35.0%	-2.6	29.1µM*	-54.8%
N#C/C(=C(/O)COC(=O)c1ccc(Cl)c(S(=O)(=O)N2CCOCC2)c1)c1nc2ccccc2[nH]1	6.9%	6.8%	-4.9%	6.2	-8.3%	-9.8%
Cc1nc2ncnn2c(N2CCN(S(=O)(=O)c3ccc(Br)cc3)CC2)c1C	-1.2%	?	-3.2%	39.0	4.61µM*	-30.4%
CC[C@@H](NCCCn1ccc(NC(=O)OCc2ccccc2)nc1=O)c1ccccc1	.	?	-17.2%	-27.0	16.4µM*	-0.8%
CC(C)N1CCN(Cc2ccc3c(c2)Cc2ccccc2-3)CC1CCO (stereo unspecified)	-2.4%	?	-48.0%	-10.9	23.1µM*	-14.5%
COc1cccc(COC(=O)CSCC(=O)Nc2ccc(C)cc2)c1OC	.	?	2.9%	-21.5	?	1.6%
O=C(C[n+]1cc(-c2ccc(Cl)cc2)n2c1CCC2)Nc1nc(-c2ccc(F)cc2)cs1	3.6%	?	-25.4%	-23.3	18.4µM*	?
CC(O)CNCCCCOc1ccc(OCc2ccccc2)cc1 (stereo unspecified)	-5.5%	23.1µM*	-2.3%	-55.9*	?	9.2%
CCCCn1nc(C(=O)NC2CCCCCC2)c2ccccc2c1=O	-0.3%	?	-6.5%	25.6	13µM*	-2.5%
SMILES	TDP1 block	DT40 TDP1 CPT	HepG2 viability	IL1B secr inh	DT40 TDP1 no CPT	TGFb SMAD3 inh
CCCOc1ccc(CNC(=O)CCCN2C(=O)CSc3c2c(C)nn3-c2ccccc2)cc1	4.5%	20.6µM*	-25.4%	.	?	?
Cc1c(NC(=O)CC(=O)Nc2c(C)n(C)n(-c3ccccc3)c2=O)c(=O)n(-c2ccccc2)n1C	3.9%	-12.2%	-5.3%	12.1	-11.4%	10.7%
COC(=O)N1CCC2(CC1)CN(c1ccccc1)C2	.	-10.8%	.	.	-18.6%	.
O=C(NC(=S)Nc1ccc(N2CCOCC2)cc1)c1ccc2c(c1)OCCO2	7.9%	?	-28.5%	-1.6	23.1µM*	-24.7%
CC1CCc2nc(NC(=O)CSc3nc4ccccc4o3)sc2C1 (stereo unspecified)	3.3%	?	-30.5%	8.1	18.4µM*	-12.6%
O=C(CSCc1ccc(Cl)cc1)Nc1ccc(O)cc1C(=O)O	.	4.6%	3.7%	2.6	-15.8%	-4.7%
CN(C)c1ccc(/C=C/c2cc[n+]([O-])cc2)cc1	1.9%	.	.	.	.	.
Cc1cc(F)ccc1S(=O)(=O)NCC(c1cccnc1)N1CCc2ccccc21 (stereo unspecified)	11.3%	?	-34.5%	-6.5	16.4µM*	?
COc1ccc(-c2nc3c(c(SCC(=O)N4CCCCC4)n2)Cc2c(CO)cnc(C)c2O3)cc1	5.1%	2.59µM*	-40.7%	.	1.3µM*	?
O=C(CCC1CCN(Cc2ccc(Cl)cc2)CC1)NC1CC1	.	10.0%	0.4%	6.4	10.4%	-1.8%
CCOc1ccccc1N1CCN(c2nc3ccccc3nc2C(C#N)C(=O)OC)CC1 (stereo unspecified)	6.4%	23.1µM*	6.6%	18.0	14.6µM*	0.6%
